# Laboratory results published in PubChem BioAssay AID1159580 (chemical genetic matrix, 2015).
# The whole screen tested about 5,500 compounds, of which about 2,000 (36%) were called active. Roughly 18% stayed inconclusive and do not appear here. Some of the results follow. Unmarked numbers belong to inactive results. Cut-off read from the data, not from the text of the source: active = normalized growth mostly below about 0.91 (no sharp cut-off); inconclusive = no clear call, values can overlap the other calls; inactive = mostly above about 0.92.
# Test: chemical genetic growth profiling, strain panel (AID 1159580);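 note: tested at 20 µM; growth read once vehicle control cultures reached saturation at 30 °C; 1 = growth at the plate median or of vehicle wells; lower values mean less growth of the strain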
# Conditions: growth OD
# [1] = S. cerevisiae deletion strains, locus YDL101C, strain DUN1, active compounds read low
# [2] = S. cerevisiae deletion strains, locus YHR030C, strain SLT2, active compounds read low
compound,measurement,setting,value
O=C(NNc1c(Cl)cccc1Cl)c1ccc([N+](=O)[O-])o1,normalized growth,"S. cerevisiae deletion strains, locus YAR019C, strain CDC15, active compounds read low",0.956
same,normalized growth,"S. cerevisiae deletion strains, locus YBL105C, strain PKC1, active compounds read low",0.967
same,normalized growth,"S. cerevisiae deletion strains, locus YBR135W, strain CKS1, active compounds read low",0.957
same,normalized growth,"S. cerevisiae deletion strains, locus YBR136W, strain MEC1, active compounds read low",0.964
same,normalized growth,"S. cerevisiae deletion strains, locus YBR160W, strain CDC28, active compounds read low",0.945
same,normalized growth,"S. cerevisiae deletion strains, locus YDL017W, strain CDC7, active compounds read low",0.972
same,normalized growth,"S. cerevisiae deletion strains, locus YDL028C, strain MPS1, active compounds read low",0.941
same,normalized growth,[1],0.964
same,normalized growth,"S. cerevisiae deletion strains, locus YDL108W, strain KIN28, active compounds read low",0.949
same,normalized growth,"S. cerevisiae deletion strains, locus YDL132W, strain cdc53, active compounds read low",0.936
same,normalized growth,"S. cerevisiae deletion strains, locus YDL214C, strain PRR2, active compounds read low",0.895
same,normalized growth,"S. cerevisiae deletion strains, locus YDR052C, strain DBF4, active compounds read low",0.981
same,normalized growth,"S. cerevisiae deletion strains, locus YDR054C, strain cdc34, active compounds read low",0.959
same,normalized growth,"S. cerevisiae deletion strains, locus YDR226W, strain ADK1, active compounds read low",0.96
same,normalized growth,"S. cerevisiae deletion strains, locus YDR477W, strain SNF1, active compounds read low",0.873
same,normalized growth,"S. cerevisiae deletion strains, locus YER123W, strain YCK3, active compounds read low",0.87
same,normalized growth,"S. cerevisiae deletion strains, locus YER133W, strain GLC7, active compounds read low",0.916
same,normalized growth,"S. cerevisiae deletion strains, locus YFL009W, strain cdc4, active compounds read low",0.918
same,normalized growth,"S. cerevisiae deletion strains, locus YFL029C, strain CAK1, active compounds read low",0.948
same,normalized growth,"S. cerevisiae deletion strains, locus YFR003C, strain YPI1, active compounds read low",0.965
same,normalized growth,"S. cerevisiae deletion strains, locus YFR019W, strain FAB1, active compounds read low",0.89
same,normalized growth,"S. cerevisiae deletion strains, locus YFR028C, strain CDC14, active compounds read low",0.925
same,normalized growth,"S. cerevisiae deletion strains, locus YGR040W, strain KSS1, active compounds read low",0.883
same,normalized growth,"S. cerevisiae deletion strains, locus YGR052W, strain FMP48, active compounds read low",0.938
same,normalized growth,"S. cerevisiae deletion strains, locus YGR092W, strain DBF2, active compounds read low",0.874
same,normalized growth,[2],0.698 (active)
same,normalized growth,"S. cerevisiae deletion strains, locus YHR079C, strain IRE1, active compounds read low",0.885
same,normalized growth,"S. cerevisiae deletion strains, locus YHR082C, strain KSP1, active compounds read low",0.916
same,normalized growth,"S. cerevisiae deletion strains, locus YHR205W, strain SCH9, active compounds read low",0.897
same,normalized growth,"S. cerevisiae deletion strains, locus YIL147C, strain SLN1, active compounds read low",0.96
same,normalized growth,"S. cerevisiae deletion strains, locus YJL095W, strain BCK1, active compounds read low",0.833
same,normalized growth,"S. cerevisiae deletion strains, locus YJL128C, strain PBS2, active compounds read low",0.899
same,normalized growth,"S. cerevisiae deletion strains, locus YJL157C, strain FAR1, active compounds read low",0.907
same,normalized growth,"S. cerevisiae deletion strains, locus YJR016C, strain ILV3, active compounds read low",0.956
same,normalized growth,"S. cerevisiae deletion strains, locus YJR066W, strain TOR1 (second series), active compounds read low",0.851
same,normalized growth,"S. cerevisiae deletion strains, locus YJR066W, strain TOR1, active compounds read low",0.848
same,normalized growth,"S. cerevisiae deletion strains, locus YKL048C, strain ELM1, active compounds read low",0.909
same,normalized growth,"S. cerevisiae deletion strains, locus YKL067W, strain YNK1, active compounds read low",0.886
same,normalized growth,"S. cerevisiae deletion strains, locus YKL101W, strain HSL1, active compounds read low",0.884
same,normalized growth,"S. cerevisiae deletion strains, locus YKL193C, strain SDS22, active compounds read low",0.956
same,normalized growth,"S. cerevisiae deletion strains, locus YKL203C, strain TOR2, active compounds read low",0.974
same,normalized growth,"S. cerevisiae deletion strains, locus YLR113W, strain HOG1, active compounds read low",0.777 (active)
same,normalized growth,"S. cerevisiae deletion strains, locus YLR133W, strain CKI1, active compounds read low",0.906
same,normalized growth,"S. cerevisiae deletion strains, locus YLR403W, strain SFP1, active compounds read low",0.897
same,normalized growth,"S. cerevisiae deletion strains, locus YML070W, strain DAK1, active compounds read low",0.884
same,normalized growth,"S. cerevisiae deletion strains, locus YMR001C, strain CDC5, active compounds read low",0.957
same,normalized growth,"S. cerevisiae deletion strains, locus YMR205C, strain PFK2 (second series), active compounds read low",0.937
same,normalized growth,"S. cerevisiae deletion strains, locus YMR277W, strain FCP1, active compounds read low",0.932
same,normalized growth,"S. cerevisiae deletion strains, locus YNL006W, strain LST8, active compounds read low",0.973
same,normalized growth,"S. cerevisiae deletion strains, locus YNL020C, strain ARK1, active compounds read low",0.919
same,normalized growth,"S. cerevisiae deletion strains, locus YNL161W, strain CBK1, active compounds read low",0.966
same,normalized growth,"S. cerevisiae deletion strains, locus YNL183C, strain NPR1, active compounds read low",0.935
same,normalized growth,"S. cerevisiae deletion strains, locus YNL207W, strain RIO2, active compounds read low",0.953
same,normalized growth,"S. cerevisiae deletion strains, locus YNL222W, strain SSU72, active compounds read low",0.94
same,normalized growth,"S. cerevisiae deletion strains, locus YNL307C, strain MCK1 (second series), active compounds read low",0.887
same,normalized growth,"S. cerevisiae deletion strains, locus YOL078W, strain AVO1, active compounds read low",0.945
same,normalized growth,"S. cerevisiae deletion strains, locus YOL136C, strain PFK27, active compounds read low",0.886
same,normalized growth,"S. cerevisiae deletion strains, locus YOR061W, strain CKA2, active compounds read low",0.914
same,normalized growth,"S. cerevisiae deletion strains, locus YOR119C, strain RIO1, active compounds read low",0.917
same,normalized growth,"S. cerevisiae deletion strains, locus YOR231W, strain MKK1, active compounds read low",0.837
same,normalized growth,"S. cerevisiae deletion strains, locus YOR329C, strain SCD5, active compounds read low",0.967
same,normalized growth,"S. cerevisiae deletion strains, locus YPL031C, strain PHO85, active compounds read low",0.88
same,normalized growth,"S. cerevisiae deletion strains, locus YPL153C, strain RAD53, active compounds read low",0.875
same,normalized growth,"S. cerevisiae deletion strains, locus YPL204W, strain HRR25, active compounds read low",0.866
same,normalized growth,"S. cerevisiae deletion strains, locus YPL209C, strain IPL1, active compounds read low",0.964
same,normalized growth,"S. cerevisiae deletion strains, locus YPL256C, strain CLN2, active compounds read low",0.811 (active)
same,normalized growth,"S. cerevisiae deletion strains, locus YPR025C, strain CCL1, active compounds read low",0.962
same,normalized growth,"S. cerevisiae deletion strains, locus YPR106W, strain ISR1, active compounds read low",0.96
same,normalized growth,"S. cerevisiae deletion strains, locus YPR111W, strain DBF20, active compounds read low",0.94
same,normalized growth,"S. cerevisiae deletion strains, strain NNK1, active compounds read low",0.965
same,normalized growth,"S. cerevisiae deletion strains, strain TSCII, active compounds read low",0.947
O=C(NC(=S)Nc1ccc(Cl)cc1)c1ccc([N+](=O)[O-])o1,normalized growth,"S. cerevisiae deletion strains, locus YAL013W, strain DEP1, active compounds read low",0.958
same,normalized growth,"S. cerevisiae deletion strains, locus YBR229C, strain ROT2, active compounds read low",0.975
same,normalized growth,[1],1.03
same,normalized growth,"S. cerevisiae deletion strains, locus YDL134C, strain PPH21, active compounds read low",0.999
same,normalized growth,"S. cerevisiae deletion strains, locus YDR150W, strain NUM1, active compounds read low",0.964
same,normalized growth,"S. cerevisiae deletion strains, locus YEL061C, strain CIN8, active compounds read low",0.98
same,normalized growth,"S. cerevisiae deletion strains, locus YGR078C, strain PAC10, active compounds read low",0.963
same,normalized growth,[2],0.714
same,normalized growth,"S. cerevisiae deletion strains, locus YHR087W, strain rtc3, active compounds read low",0.955
same,normalized growth,"S. cerevisiae deletion strains, locus YJR043C, strain POL32, active compounds read low",0.985
same,normalized growth,"S. cerevisiae deletion strains, locus YJR075W, strain HOC1, active compounds read low",0.984
same,normalized growth,"S. cerevisiae deletion strains, locus YLR039C, strain RIC1, active compounds read low",0.899
same,normalized growth,"S. cerevisiae deletion strains, locus YLR058C, strain SHM2 (second series), active compounds read low",0.984
same,normalized growth,"S. cerevisiae deletion strains, locus YLR085C, strain ARP6, active compounds read low",0.892
same,normalized growth,"S. cerevisiae deletion strains, locus YLR262C, strain YPT6, active compounds read low",0.917
same,normalized growth,"S. cerevisiae deletion strains, locus YML094W, strain GIM5, active compounds read low",0.945
same,normalized growth,"S. cerevisiae deletion strains, locus YMR219W, strain ESC1, active compounds read low",0.978
same,normalized growth,"S. cerevisiae deletion strains, locus YMR263W, strain SAP30, active compounds read low",0.985
same,normalized growth,"S. cerevisiae deletion strains, locus YNL128W, strain TEP1, active compounds read low",0.979
same,normalized growth,"S. cerevisiae deletion strains, locus YNL153C, strain GIM3, active compounds read low",0.999
same,normalized growth,"S. cerevisiae deletion strains, locus YNL298W, strain CLA4 (second series), active compounds read low",0.912
same,normalized growth,"S. cerevisiae deletion strains, locus YNL322C, strain KRE1, active compounds read low",0.96
same,normalized growth,"S. cerevisiae deletion strains, locus YNR030W, strain Alg12, active compounds read low",0.956
same,normalized growth,"S. cerevisiae deletion strains, locus YOL006C, strain TOP1, active compounds read low",0.999
same,normalized growth,"S. cerevisiae deletion strains, locus YPL055C, strain LGE1, active compounds read low",0.937
same,normalized growth,"S. cerevisiae deletion strains, locus YPL241C, strain CIN2, active compounds read low",1.08
same,normalized growth,"S. cerevisiae deletion strains, locus YPR135W, strain CTF4, active compounds read low",0.577 (active)
same,normalized growth,"S. cerevisiae strains, strain wild type, active compounds read low",0.981
